Shown is part of a subset that was picked to be rich in hits.
Pf Dd2 growth – qHTS Primary assay for Inhibitors of Plasmodium falciparum Dd2 growth in vitro | Potency, µM (doses to about 28.9 µM), actives largely listed as inhibitors | P. falciparum Dd2 growth, SYBR Green, 72 h | 120,000 tested, 4.3% active | AID 1347417, 2020; active means well fitted inhibition curve with a large enough effect; further: nearly all actives have a fitted effect of over 65% in size
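Readout: SYBR Green fluorescence, 485 nm excitation, 535 nm emission, after ~16 h lysis at 37C. Before that, Dd2-infected red cells (2.5% hematocrit) grew 72 h with compound, 29 uM top final concentration.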
Hits are given with their value; n = inactive; ! = a repeat was not active; [ ] = dose if it differs, or a comment.

SMILES	Pf Dd2 growth
CCCN1CCC2(CCN(C(=O)c3ccc(F)cc3)CC2)Oc2ccccc21	n
CC1=C[C@@H](CNS(=O)(=O)c2ccccc2)[C@H](C(C)C)C[C@H]1Cc1nnc(-c2ccncc2)o1	n
CC(C)=CCN1CC2(CCN(C(=O)c3cc(=O)[nH]c(=O)[nH]3)CC2)CC1=O	n
O=c1[nH]c(C2CCCN(Cc3cccc(-c4cccs4)c3)C2)nc2ccc(F)cc12 (configuration not stated)	8.9µM!
CC1(C)CN(Cc2cn(Cc3ccccc3)nc2-c2cc3ccccc3o2)CCO1	8.91µM
CCC1=C(C(=O)OC)C(c2ccccc2C)N2C(CC(=O)NCC3CC3)=CSC2=N1 (configuration not stated)	n
CN(Cc1cccnc1)c1nc2c(c(=O)[nH]1)CCN(Cc1ccc(Cl)cc1)CC2	n[5.79 µM]
O=C(c1nc(-c2ccc(Cl)cc2Cl)c2ccccn12)N1CCCC1	n
COc1ccc(F)c(CN2CCCC(O)(CN3CCC(C)CC3)C2=O)c1 (configuration not stated)	4µM
CCNC(=O)[C@@H]1C[C@@H](NC(=O)Cn2nc(C)cc2N)CN1C1CCOCC1	n
O=C(c1ccc(Cl)cc1Cl)N1CCN(c2cc(-c3ccccc3)[nH]n2)CC1	n
CCn1ccc(C(=O)N2CCC(Cc3nncn3CC3CC3)CC2)n1	n
O=C1N(c2ccccc2)C[C@H]2CN(Cc3ccnc4ccccc34)CCN12	n
COc1cc(OC)c(NC(=O)N2CCc3cc(OC)c(OC)cc3C2CC(=O)O)cc1Cl (configuration not stated)	n
Cc1ccc(-n2nc(C)c(C(=O)NCCCN3CCN(c4ccc(F)cc4)CC3)c2-n2cccc2)cc1	n
Cc1ccc(NC(=O)Cn2cc(S(=O)(=O)Cc3cccc(Cl)c3)c3ccccc32)cc1C	n
CCCn1c(C)cnc1CC1CCN(C(=O)C2(c3ccc(OC)cc3)CC2)C1 (configuration not stated)	5µM
O=C(NCCF)c1cccc(S(=O)(=O)NCCCc2ccncc2)c1	n
Cc1cn2nc(C(=O)Nc3ccc(C)c(F)c3)cc2c(N(C)Cc2ccccc2)n1	10µM
O=C(CCC1CCCCC1)N1CC2CC(C1)[C@H]1CCCC(=O)N1C2 (some centres not stated)	n
O=C(Cn1nc2n(c1=O)CCCCC2)NCc1ccc(Cl)cc1	n
Cc1ccccc1-c1cnc2n[nH]c(-c3ccccc3)c2n1	n
O=C(COc1ccc2nncn2n1)N1CCCC(c2ccn[nH]2)C1 (configuration not stated)	n
CCN(CC)c1ccc(C2Nc3ccccc3-c3cc(C)nn32)cc1 (configuration not stated)	n
NC(=O)NCc1cn(C2CCN(C(=O)C3CCCCCC3)CC2)nn1	n
SMILES	Pf Dd2 growth
Cc1ccc([S+](=O)([O-])c2nnn3c2nc(NCc2ccncc2)c2ccccc23)cc1	n
CC(=O)N1Cc2ccccc2CC2(CCN(Cc3ccccn3)C2)C1 (configuration not stated)	n
CSc1ccc(NC(=O)N2CCc3nc4cc(-c5ccccc5)[nH]n4c(=O)c3C2)cc1	n[5.79 µM]
Cc1noc(C)c1-c1cc(-c2ccccc2C(F)(F)F)cn2cncc12	6.31µM
COc1ccc(/C=C/c2ccc3c(c2)C(=O)N2CC[C@H](NC(=O)CCC(=O)O)[C@H]2C(=O)N3)cc1	n
Cc1nc2c(c(-c3ccc(Cl)cc3)n1)CN([S+](=O)([O-])c1c(C)noc1C)CC2	n
CCC1(C(=O)NCc2ccc(N3CCC(C)CC3)cc2)CCCCC(=O)N1 (configuration not stated)	n
OC(c1nc(Nc2ccc(Cl)cc2)n[nH]1)C1CC1 (configuration not stated)	n
CC(=O)N1CCc2cc(Br)cc(S(=O)(=O)N3CCC(C(=O)N(C)c4cc(C)ccc4C)CC3)c21	n
COc1ccc(C2Cn3nnc(C(=O)N4CCC(C(=O)NC5CCCCC5)CC4)c3CO2)cc1 (configuration not stated)	n
COc1ccc(Br)cc1CNC(=O)c1ccc(-n2c(C)cc3c2CCC(C)C3)cc1 (configuration not stated)	13µM
COc1cccc(-c2ccc3c(N)c(C(=O)Nc4ccc(C)c(F)c4)sc3n2)c1	n
Cc1noc(C)c1[S+](=O)([O-])N1CCc2nc(C(C)C)nc(-c3ccc(O)cc3)c2C1	10µM
CCCN(CCC)C(=O)CC1=CSC2=NC(CC)=C(C(=O)OC)C(c3cccc(F)c3)N12 (configuration not stated)	2.2µM
CCN1CCN(C(=O)C2CCCCC(=O)N2)CC1 (configuration not stated)	n
Cc1ccc(S(=O)(=O)N2CCCC(CCC(=O)NCc3ccccn3)C2)cc1 (configuration not stated)	n
COc1cccc(CC(=O)N2CCc3nn(C)c(=O)n3CC2)c1	n
Cc1cc(C)c(C(=O)N(CC2CCN(C3Cc4ccccc4C3)CC2)CC2CCCO2)o1 (configuration not stated)	n
Cn1cccc1CN1CCC2CC(=O)NCCC2C1 (configuration not stated)	n
Cc1ccc(NC(=O)N2CCC(c3cc(-c4cccc(C)c4)n[nH]3)CC2)cc1	n
CC1(C)C[C@H](NC(=O)c2cccnc2)[C@@]2(CCC(=O)NCCN3CCOCC3)CC[C@](C)(O)C[C@@H]12	n
O=C(c1cccc(F)c1)N1CCC(Oc2cccnc2)C1 (configuration not stated)	n
CCc1cccc(C)c1NC(=O)C1CCCN1S(=O)(=O)c1cccc2nsnc12 (configuration not stated)	5.01µM
O=C(Cc1cccc(Cl)c1)N1CC(c2nc(Cc3ccccc3)no2)C1	n
COC1C(=O)N(C2CCN(C(=O)c3ccccn3)CC2)C12CCOCC2 (configuration not stated)	n
SMILES	Pf Dd2 growth
CCN1c2cc(C(=O)NCc3ccc(C)c(C)c3)ccc2C(=O)N2CCCCCC21 (configuration not stated)	n
Cc1nc(C(=O)N2CCOc3c(O)cc(-c4cccc(Cl)c4)cc3C2)c(C)o1	n
O=C(C[C@@H]1CCNC[C@@H]1Cc1cc(CN2CCOCC2)on1)N1CCN(c2ccccc2)CC1	n
COc1ccc(CN2COc3ccc4c(-c5ccccc5)cc(=O)oc4c3C2)cc1	1.12µM
CCCCCCSc1nnc2c(n1)OC(C)Nc1ccc(Br)cc1-2 (configuration not stated)	n
O=C(COc1cccc(-c2nnc3n2CCCC3)c1)NCc1ccc(F)cc1	n
CN(C)c1cccc(C(=O)Nc2nc3ccc(S(=O)(=O)N4CCCC4)cc3s2)c1	13µM
O=C1NC2(CCCN(Cc3ccncc3)C2)Oc2ccccc21 (configuration not stated)	n
CNC(=O)c1ccc2c(c1)N=C(C)c1cc(C)ccc1S2	n
CC1=C[C@@H](CNCc2ccccn2)[C@H](C(C)C)C[C@H]1Cc1nnc(-c2ccccc2)o1	3.5µM
O=C(NCCN1CCCC1)C1Cn2cccc2C(=O)N1Cc1cccnc1 (configuration not stated)	n
O=C(c1cc(C2CC2)nc2onc(C3CCCNC3)c12)N1CCOCC1 (configuration not stated)	n
NC(=O)[C@@H]1CCCN1C(=O)C1CCN(c2nc(-c3ccccc3)nc3c2CCC3)CC1	n
COc1ccc(C2C=C(c3ccccc3)Nc3nc(NC(=O)/C=C/c4ccc(Cl)cc4)nn32)cc1 (configuration not stated)	10µM
CN1CCC(Oc2ccc(C(=O)N3CCOCC3)cn2)CC1	n
CNC(=O)N1CCC(C2CCN(C(=O)CCc3ccc(OC)cc3)C2)CC1 (configuration not stated)	n

High-throughput results: PubChem, National Center for Advancing Translational Sciences (NCATS)
